ELG1 DNA repair – qHTS screen for small molecules that inhibit ELG1-dependent DNA repair in human embryonic kidney (HEK293T) cells expressing luciferase-tagged ELG1; Potency, µM (doses to about 46.1 µM), inactives show top-dose activity change, negative = inhibition, usual class: inhibitors; HEK293T ELG1-luciferase reporter, luminescence, 16 h; DNA damage induced by 5-fluorouridine; AID 504467, 2011; 2.3% of 330,000 active; further: on the % scale 0 is the no-effect control and ±100 the full control effect; nearly all actives have a fitted effect of over 55% in size
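Overnight (16 hr) co-exposure of 2,000 cells/well to 5-fluorouridine and compound at 37 °C preceded detection. Luciferase was quantified via ONE-Glo luminescence; loss of signal denotes inhibition.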
FLuc counter – qHTS profiling assay for firefly luciferase inhibitor/activator using purifed enzyme and Km concentrations of substrates (counterscreen for miR-21 project); Potency, µM (series often up to 57.5 µM), inactives show at the top dose activity change, negative = inhibition, hits mostly inhibitors; 6.9% of 360,000 active; purified FLuc, Km substrates, luminescence inhibition;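 further: plate controls were vehicle for no effect and reference inhibitor for full effect; nearly all actives have a fitted effect of over 55% in size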
Target sequence (P08659 whole entry, looked up): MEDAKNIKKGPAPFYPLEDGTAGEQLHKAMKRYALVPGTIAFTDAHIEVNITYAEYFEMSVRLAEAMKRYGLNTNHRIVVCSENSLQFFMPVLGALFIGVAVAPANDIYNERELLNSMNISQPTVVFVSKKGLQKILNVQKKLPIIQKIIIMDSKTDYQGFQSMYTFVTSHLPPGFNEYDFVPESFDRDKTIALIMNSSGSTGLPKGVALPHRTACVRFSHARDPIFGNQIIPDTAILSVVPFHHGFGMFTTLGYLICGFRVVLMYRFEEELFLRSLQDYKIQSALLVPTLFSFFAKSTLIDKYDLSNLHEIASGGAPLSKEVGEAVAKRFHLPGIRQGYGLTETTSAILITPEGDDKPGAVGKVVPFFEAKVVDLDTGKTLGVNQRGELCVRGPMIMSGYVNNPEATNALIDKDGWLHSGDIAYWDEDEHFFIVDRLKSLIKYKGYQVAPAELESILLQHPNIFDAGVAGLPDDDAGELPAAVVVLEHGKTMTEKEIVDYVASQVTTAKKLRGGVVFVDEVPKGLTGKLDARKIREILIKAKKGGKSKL
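Purified P. pyralis luciferase (10nM final) with 10uM D-luciferin and 10uM ATP (Km levels) in 50mM Tris acetate pH 7.5, 10mM Mg acetate, 0.01% Tween-20, 0.05% BSA; qHTS 6-point titration, ~60 µM downward; luminescence read.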
Rab9 prom act – qHTS Assay for Rab9 Promoter Activators; Potency, µM (doses to about 9.22 µM), without a hit: top-dose activation, negative = inhibition, most hits filed as activators; Huh7 Rab9 promoter-luciferase reporter, luminescence, 24 h; AID 485297, 2010; 2.8% of 320,000 active; further: % of control where 0% means no effect; nearly all actives have a fitted effect of over 60% in size
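Cells were plated at 1500 per well in reduced-serum medium with 10% FBS and left 2 h. Compound in DMSO was then added for 24 h at 37 °C. Reporter signal was read by luminescence after 10 min with luciferase detection reagent.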
SMN2 splice up – qHTS Assay for Enhancers of SMN2 Splice Variant Expression. HEK293 SMN2-luciferase splicing reporter, luminescence, 30-36 h. Potency, µM (top dose mostly 46.1 µM), without a hit: at the highest dose activity change, positive = activation, hits mostly activators. 2.8% of 210,000 active. AID 1458, 2008; further: % of control where 0% means no effect; nearly all actives have a fitted effect of over 55% in size
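HEK293 cells carry an SMN2 […]–luciferase reporter in which exon 7 inclusion puts luciferase in frame. Cells were plated 10-12 h before compound addition, then incubated 30-36 h at 37C. ONE-Glo luminescence was read; sodium butyrate at 4.5 mM final served as control.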
ELG1 genotox – qHTS screen for small molecules that induce genotoxicity in human embryonic kidney (HEK293T) cells expressing luciferase-tagged ELG1; HEK293T ELG1-luciferase reporter, luminescence, 16 h; 1.3% of 330,000 active; Potency, µM (series often up to 46 µM), without a hit: at the top dose activity change, positive = activation, actives largely listed as activators; further: % of control where 0% means no effect; nearly all actives have a fitted effect of over 60% in size
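After overnight (16 hr) compound treatment at 37 °C, ELG1-luciferase HEK293T cells were lysed with ONE-Glo; luminescence quantified 30 min later at room temperature.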
NPC1 promoter act – qHTS Assay for NPC1 Promoter Activators; Potency, µM (titrated, usually from 9.22 µM), without a hit: top-dose activation, most hits filed as activators; 2.4% of 320,000 active; Huh7 NPC1 promoter luciferase reporter, 24 h; further: % of control where 0% means no effect; nearly all actives have a fitted effect of over 60% in size
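Luciferase expression driven by the NPC1 promoter was measured in stably transfected Huh7 cells after a 24 h compound incubation, using a luciferase reagent and a luminescence read.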
Starred values were filed as active, the others as inactive; ? = inconclusive; / = not tested or not shown; [ ] = remark or other dose. In the library only some 9.2% were active in any assay of this set; here they are far more common. The call rests on the fitted dose curve; in most records, active means well fitted curve in the direction sought with a large enough effect; inconclusive means small, poorly fitted or top-dose-only effect, or another doubt; inactive means no such curve, though single readings can be large; an effect the other way counts as inactive or inconclusive. Potency means the concentration at half of the fitted maximal effect.

SMILES	ELG1 DNA repair	FLuc counter	Rab9 prom act	SMN2 splice up	ELG1 genotox	NPC1 promoter act
C=C(C)C1COc2cc3oc(=O)ccc3cc2O1 (stereo not drawn)	/	/	/	19%	/	/
O=C(C1CCCN(S(=O)(=O)c2ccc(F)cc2)C1)N(Cc1cccs1)C1CC1 (stereo not drawn)	12µM*	10%	6%	-51%	-28%	2%
O=C(/C(=C\c1ccccc1)c1nc2ccccc2[nH]1)c1ccc(Cl)cc1	?	-3%	?	-84%	?	2.8µM*
CCc1nnc(NC(=O)C2CCCN(S(=O)(=O)c3ccc(OC)cc3)C2)s1 (stereo not drawn)	?	19µM*	15%	/	12%	3%
CSc1nc2ncc(C#N)cn2n1	-6%	-1%	-1%	8%	-3%	4%
Cc1ccc(C(=O)Nn2c(O)c(C=C3N=c4ccccc4=N3)sc2=S)cc1	26%	?	6%	29%	5%	0%
Cc1c(C(=O)Nc2ccncc2)oc2ccccc12	?	19µM*	14%	-24%	?	15%
O=C(Nc1cccc(S(=O)(=O)N2CCOCC2)c1)c1c2c(nc3ccccc13)CCC2	-6%	-2%	2%	2%	-1%	-1%
O=C(O)c1cccc(NC(=O)c2cn(-c3ccccc3)nc2-c2ccc([N+](=O)[O-])cc2)c1	8%	17µM*	0%	/	0%	-8%
Cc1cccc(/C=C(\C#N)C(=O)Nc2ccccn2)c1	9%	?	1%	/	2%	-1%
CCOc1c(Cl)cc(/C=C/C(=O)N(CC)CC(=O)Nc2ccc(NC(C)=O)cc2)cc1OC	15µM*	-17%	-4%	/	-4%	-2%
Cc1nc2nc[nH]n2c(=O)c1CCOC(=O)c1c(F)cccc1F	-3%	?	3%	7%	2%	-2%
COc1cc(C(=O)N/N=C(\c2ccccc2)c2ccccn2)cc(OC)c1OC	?	1%	-48%	-83%	?	-25%
CC(=O)Nc1cccc(Oc2nc(-c3ccccn3)nc3ccccc23)c1	0%	15µM*	-1%	/	-15%	-6%
COc1ccc(C2CC2/C(C)=N/OC(=O)C2CC2)cc1 (stereo not drawn)	3%	-7%	14%	16%	-3%	0%
COc1ccccc1N(C)S(=O)(=O)c1ccc(Cl)c(C(=O)NC2=NCCS2)c1	-10%	-3%	?	17%	0%	-5%
O=C(/C=C/c1ccccc1[N+](=O)[O-])N1CCc2ccccc2C1	?	?	14%	/	7%	15%
COc1ccc(N2CCN(C(=O)CNC(=O)Cn3cnc4sc(C)c(C)c4c3=O)CC2)cc1	-1%	3%	0%	/	6%	-4%
N/C(=N\OCC(=O)Nc1ccccc1)c1nonc1N	?	-13%	-6%	23%	4%	-5%
O=c1ccc(/C=C/c2ccccc2)nn1Cc1ccccc1	-6%	-1%	1%	-17%	-1%	1%
Cn1c(O)c(N=Nc2ccc(F)cc2)c2ccccc21	9%	?	21%	8%	2%	4%
CCOc1cccc2cc(-c3csc(NC(=O)CCC(=O)NCCN4CCCCC4C)n3)c(=O)oc12 (stereo not drawn)	?	11µM*	?	3.2µM*	?	?
CC(Nc1ccc(F)cc1)=[N+](C)CCNS(=O)(=O)c1ccc(Cl)cc1	-1%	3%	-3%	/	-4%	-1%
Cc1nc2c(ccc3nc(NC(=O)C4CC4)sc32)s1	3%	13µM*	-3%	-51%	-6%	?
COc1ccc(-c2nc(Cn3c(SCc4ccc(C)cc4)nc4ccncc43)c(C)o2)cc1OC	13µM*	1.7µM*	?	16%	0%	14%
SMILES	ELG1 DNA repair	FLuc counter	Rab9 prom act	SMN2 splice up	ELG1 genotox	NPC1 promoter act
CCOC(=O)C1=C(Cc2ccc(OC)cc2)C(=O)c2ccccc2C1=O	7%	11µM*	1%	-26%	28%	-14%
Cc1cc(NC(=O)CCC(=O)NNC(=O)c2ccc(C(C)(C)C)cc2)no1	?	2.4µM*	11%	5%	8%	4%
C/C(=N\OC(=O)NC1CCCCC1)c1sc(-c2ccccc2)nc1C	?	?	-7%	-55%	0%	9%
O=C(OCc1cc(=O)n2ccsc2n1)c1ccc(O)cc1O	?	?	23%	/	?	?
O=C(Nc1ccc2c(c1)OCCO2)c1cnc2n(c1=O)CCS2	?	9.5µM*	2µM*	20µM*	9.2µM*	2.5µM*
CC(=O)Nc1ccc2nc(C)n(Cc3ccc(Cl)cc3)c(=O)c2c1	?	-29%	25%	13µM*	?	?
CCC1CCCCN1S(=O)(=O)c1ccc(C(=O)Nc2nnc(-c3cccs3)o2)cc1 (stereo not drawn)	?	9%	-25%	-106%	-6%	-28%
CCOC(=O)C1=C(COC(=O)CCNS(=O)(=O)c2ccc(NC(C)=O)cc2)NC(=O)NC1C (stereo not drawn)	-9%	2%	8%	/	2%	0%
CC(C)(C)NC(=O)COC(=O)c1ccccc1OCC(=O)Nc1ccc(Br)cc1	?	1.1µM*	?	/	1%	?
COc1cccc(OCc2cc(/C=N/NC(=O)c3ccn[nH]3)ccc2OC)c1	7%	15µM*	13%	19%	8%	20%
Cc1ccc(OCC(=O)N(c2ccc(C)cc2)S(=O)(=O)c2ccc(Cl)cc2)cc1	/	5%	/	-3%	/	/
CCC(C(=O)NCCc1ccc(OC)c(OC)c1)n1nc(C)c2sc3ccccc3c2c1=O (stereo not drawn)	/	19µM*	/	/	/	/
O=C(O)CSc1ccc([N+](=O)[O-])cc1[N+](=O)[O-]	/	/	/	-11%[9.22 µM]	/	/
Brc1ccc(C=Nc2ccc(Nc3ccccc3)cc2)s1	?	24µM*	-4%	17%	7%	-11%
CCCn1c(C)cc(C(=O)COC(=O)c2cc(S(=O)(=O)NCC(C)C)c(Cl)cc2Cl)c1C	?	9.5µM*	-6%	?	8%	1%
CCOC(=O)c1c(C)[nH]c(N=Nc2ccccc2Cl)c1C	?	12µM*	?	/	?	?
CCOC(=O)c1c(NC(=O)/C=C/c2ccc(C(C)C)cc2)sc2c1CCC2	/	-6%	/	3%	/	/
COc1cccc(Nc2nnc(SCN3C(=O)c4ccccc4C3=O)s2)c1	?	5%	-1%	28%	9%	1%
